Results reported in PubChem BioAssay AID504660 (National Center for Advancing Translational Sciences (NCATS), 2011).
About 3,700 (1%) of roughly 360,000 compounds were called active. Cut-off read from the data, not from the text of the source: active = activation above about 30%; inactive = the rest. The entries come from a sample that favours actives as a whole.

Target: D(1A) dopamine receptor (Homo sapiens) (UniProt P21728)
Test: Allosteric Agonists of the Human D1 Dopamine Receptor: qHTS; note: 0% is about no effect
Conditions: HEK293 T-REx D1 cells, calcium flux, agonist mode; at 2 µM; active compounds read high
Method in brief: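 Inducible HEK293 T-REx D1 cells, force-coupled to calcium signalling, were plated at 4000 cells/well with tetracycline and held overnight at 30 C. After no-wash calcium dye loading, compound-evoked calcium rise over 180 s flagged agonists.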

Chain of D(1A) dopamine receptor (Homo sapiens) (P21728 whole entry, looked up): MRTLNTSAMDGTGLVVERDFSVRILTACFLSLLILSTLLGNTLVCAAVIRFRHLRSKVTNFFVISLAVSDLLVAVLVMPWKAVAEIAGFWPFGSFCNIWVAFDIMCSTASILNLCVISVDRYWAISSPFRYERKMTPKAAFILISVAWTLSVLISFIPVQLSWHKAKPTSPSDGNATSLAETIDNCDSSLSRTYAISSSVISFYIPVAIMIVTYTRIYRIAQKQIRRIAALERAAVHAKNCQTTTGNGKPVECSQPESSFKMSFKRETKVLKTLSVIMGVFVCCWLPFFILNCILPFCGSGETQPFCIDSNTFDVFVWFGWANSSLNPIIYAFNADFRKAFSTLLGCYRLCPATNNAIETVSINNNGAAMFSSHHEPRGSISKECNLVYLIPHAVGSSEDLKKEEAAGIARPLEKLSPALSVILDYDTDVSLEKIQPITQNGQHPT

activation, active:
Cc1nc(C(=O)NCc2ccccc2)sc1C1(C)CC(c2cccnc2)=NO1 (configuration not stated) 41.4%, CCc1c(C)sc(NC(=O)c2ccc(Br)o2)c1C(=O)OC 32.9%, CCOc1ccc2nc(N3CCCN(C(=O)Nc4ccccc4C)CC3)c(C#N)cc2c1 32.7%, Cc1cccc2sc(N(CCCN(C)C)C(=O)CCS(=O)(=O)c3ccccc3)nc12 44.5%, COCCN(Cc1ccccc1)C(=O)Cc1ccc(S(=O)(=O)N2CCOCC2)s1 134%, CN1CCN(CCCNC(=O)c2ccc(/C=C3\Oc4ccccc4N(Cc4ccc(Cl)cc4)C3=O)cc2)CC1 87.5%, COc1cc(CNCc2ccc(OC)c3ccccc23)cc(OC)c1OC 36.9%, COc1cc(/C=C(\C#N)c2nc3c(s2)CC(C)CC3)ccc1O (configuration not stated) 35.8%, NC(=O)C1=C[C@H](c2csc3ccccc23)C[C@H](OCc2ccc(CO)cc2)O1 203%, COc1cc(/C=C2/SC(=S)N(Cc3ccccc3)C2=O)cc(OC)c1O 61.8%, O=C(NCCc1c[nH]c2ccccc12)C1CCN(Cc2ccc(Br)cc2)CC1 35.5%, N#C/C(=C/c1ccc(N2CCOCC2)o1)C(=O)N1CCOCC1 51.4%

activation, inactive:
Cn1c(COc2ccccc2C(C)(C)C)nc2ccccc21 19.9%, CCOc1ccc(C(O)Cn2c(=N)n(CCN3CCCCC3)c3ccccc32)cc1 (configuration not stated) 0.859%, CCOc1ccccc1NC(=O)C1=C(C)Nc2ncnn2C1c1ccc(NC(C)=O)cc1 (configuration not stated) 1.04%, Cc1ccccc1CNC(=O)C(=O)NCC(c1cccs1)S(=O)(=O)c1cccs1 (configuration not stated) 25.2%, CCCN1CCN(CCCNC(=O)c2ccc3nc(Cc4ccccc4)oc3c2)CC1 4.88%, COc1ccccc1N1CCN(Cc2ccc(OC)c3ccccc23)CC1 0.832%, Cc1ccc(S(=O)(=O)NCCNC(C)c2ccc(Br)cc2)cc1 (configuration not stated) 6.77%, COc1cccc(N2C(=O)CN(Cc3ccccc3)C2=S)c1 2.26%, COc1ccccc1CNC(=O)CCn1c(=O)c2ccccc2n(CC(=O)Nc2ccc(Br)cc2F)c1=O 0.0005%, C/C(=N\NC(=O)CNC(=O)C(c1ccccc1)c1ccccc1)c1ccc(C)cc1 0.588%, COc1ccc(C(=O)CSc2n[nH]c(N)n2)cc1 -2.12%, CSc1ccc(C2c3c(oc4ccccc4c3=O)C(=O)N2CCCN2CCOCC2)cc1 (configuration not stated) -1.33%, CCOc1ccc(-c2nonc2NC(=O)c2oc3ccc(CC)cc3c2C)cc1 5.77%, CCCn1c2ccccc2c2cnn(CC(=O)N(CC)c3cc(C)ccc3C)c(=O)c21 3.04%, Cc1ccc(-c2nnc3c4ccccc4c(C)nn23)cc1NC(=O)c1cccc(Br)c1 -0.644%, Cc1ccccc1N/C(SCc1ccc(Cl)cc1)=C(/C#N)C(N)=O 3.17%, Cc1ccc(CNC(=O)c2ccccc2CCc2ccccc2)cc1 4.45%, O=C(Cn1cnc2c(oc3ccccc32)c1=O)Nc1ccc(OC(F)(F)F)cc1 26.6%, CC1CN(C(=S)Nc2ccc(Br)cc2Cl)CC(C)O1 (configuration not stated) -0.955%, O=C(Cc1ccc(S(=O)(=O)N2CCOCC2)s1)NCCC(c1ccccc1)c1ccccc1 2.27%, COc1ccc(C(=O)C2CCCN(S(=O)(=O)c3cccc(C)c3)C2)c(C)c1 (configuration not stated) 12.7%, Cc1c(Cl)cccc1NC(=O)C(=O)NCCc1csc2nc(-c3ccccc3F)nn12 8.86%, O=C(Nc1nnc(S(=O)(=O)N2CCCc3ccccc32)s1)c1cccc(F)c1 0.00305%, O=S(=O)(NCCc1nnc2ccc(SCc3ccc(Cl)cc3Cl)nn12)c1ccccc1 1.47%, COc1ccc(C(=O)N2CCC(C(=O)Nc3ccc(C)cc3)CC2)cc1 1.17%, CCC1CCCCN1S(=O)(=O)c1ccc(NC(=O)c2cc(=O)c3ccccc3o2)cc1 (configuration not stated) 0.0446%, Cc1c(CCO)sc[n+]1CC(=O)OC12CC3CC(CC(C3)C1)C2 2.73%, Cc1ccc(NC(=O)CSc2nc3c(c(=O)[nH]2)CN(Cc2ccc4c(c2)OCO4)CC3)cc1C 2.15%, C/C(N)=C(/C#N)C(=O)COC(=O)C1=NN(c2ccccc2)C(=O)CC1 2.53%, CCOC(=O)c1ccc(NC(=O)C2CC(=O)N(c3ccc(C(C)C)cc3)C2)cc1 (configuration not stated) 0.0656%, Cc1ccc2[nH]c3c(c2c1)CN(C(=O)CN1CCN(c2ccccc2)CC1)CC3 0.149%, O=C(CCS(=O)(=O)c1ccccc1)N(Cc1cccnc1)c1nc2c(F)cccc2s1 7.8%, Oc1ccc(Cl)cc1C1C=C(c2ccc3c(c2)OCO3)NC(c2ccc(F)c(Br)c2)N1 (configuration not stated) 16.4%, Cc1ccc(C(=O)NC2CCN(C#N)CC2)cc1 -0.099%, O=[S+]([O-])(c1ccc(OC(F)(F)F)cc1)N1CCN([S+](=O)([O-])c2ccc3c(c2)OCCO3)CC1 4.97%, Cc1cc(Br)ccc1NC(=S)NC1CCCC1 9.12%, Cc1ccc2[nH]c(=O)c(-c3nc4c(C)cccn4c3NCc3ccco3)cc2c1 1.97%, COc1cc(Br)cc2cc(S(=O)(=O)c3ccccc3)c(=O)oc12 2.11%, CCOc1ccc(N(CC)C(=O)C2CCN(S(=O)(=O)c3cccc4nonc34)CC2)cc1 0.273%, Cc1ccc(CN2CCC(n3nccc3NC(=O)CCCc3ccccc3)CC2)o1 1.76%, Cc1ccc(C)c(N2CCN(Cc3nnc(-c4ccccc4)o3)CC2)c1 6.92%, CCOC(=O)c1ccc(NC(=O)C2CCN(S(=O)(=O)c3ccc4c(c3)CCCC(=O)N4)CC2)cc1 -0.195%, O=C(NC(=S)N1CCc2ccccc21)c1ccco1 1.7%, O=C(NCCCCc1ccccc1)C1CC(c2ccc([N+](=O)[O-])cc2)=NO1 (configuration not stated) 7.04%, Cc1cc(C)c2oc(-c3cccc(NC(=O)c4cccc(F)c4)c3C)nc2c1 1.24%
